Test results taken from ChEMBL document CHEMBL3988442, “University of Dundee, Small-Polar-MMV Screening Library” (2021).

Target: T1, Methionyl-tRNA synthetase, putative (Leishmania donovani (strain BPK282A1)) (UniProt E9BF75)
T1 sequence (whole entry): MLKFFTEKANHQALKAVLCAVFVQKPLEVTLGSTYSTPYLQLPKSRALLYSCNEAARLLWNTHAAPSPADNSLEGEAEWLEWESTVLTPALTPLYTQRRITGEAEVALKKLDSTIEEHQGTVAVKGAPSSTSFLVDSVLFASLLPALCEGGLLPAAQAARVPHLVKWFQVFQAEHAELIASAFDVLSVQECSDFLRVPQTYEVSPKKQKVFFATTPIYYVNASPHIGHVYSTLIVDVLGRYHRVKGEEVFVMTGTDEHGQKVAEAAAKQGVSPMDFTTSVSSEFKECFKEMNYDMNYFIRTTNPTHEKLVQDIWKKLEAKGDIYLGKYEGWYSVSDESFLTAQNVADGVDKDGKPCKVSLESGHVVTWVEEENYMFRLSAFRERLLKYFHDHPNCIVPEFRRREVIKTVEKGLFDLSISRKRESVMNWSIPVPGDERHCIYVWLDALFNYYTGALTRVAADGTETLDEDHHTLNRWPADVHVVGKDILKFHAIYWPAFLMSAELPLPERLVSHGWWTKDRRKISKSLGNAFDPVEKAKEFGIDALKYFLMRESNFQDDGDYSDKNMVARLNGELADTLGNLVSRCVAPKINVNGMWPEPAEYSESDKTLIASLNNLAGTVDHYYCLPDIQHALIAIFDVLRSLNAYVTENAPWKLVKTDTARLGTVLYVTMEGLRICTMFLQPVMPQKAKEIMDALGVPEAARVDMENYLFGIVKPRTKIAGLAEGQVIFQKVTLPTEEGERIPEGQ
Assay: Leishmania donovani Methionine tRNA synthetase (LdMetRS):v7. Dose response assay
Format: functional
Parameters: conc 80 nM, time 150 minutes
Settings: MAX_EFFECT 7.808564232

Row | Compound | PXC50
1 | COC(=O)CCNc1nc(CN2CCCCC2)nc2sc3c(c12)CCC3 | < 4.31
2 | CCc1nc(NCCCC(=O)O)c2c3c(sc2n1)CCC3 | < 4
3 | FC(F)(F)c1nc(N2CCOCC2)nc2c1CCCCC2 | < 4
